Source: PubChem BioAssay (NCI)
This is part of a sample that, as a whole, favours compounds with a hit. Of some 83,000 tested, about 20% had one in any assay.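 Single-dose data. Exposure time 48 hours. Values below 10 considered active.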 Values without a mark were called inactive. Calls of active or inactive are those of the source.

Columns and labels:
Assay in all cases: NCI-60 one-dose screen, 48 h (100 = growth as untreated, 0 = no growth, -100 = all killed)
Conditions in all cases: 10 µM unless noted
[1] = test system: SR leukemia
[2] = test system: RPMI-8226 leukemia
[3] = test system: OVCAR-8 ovarian
[4] = test system: OVCAR-5 ovarian
[5] = test system: OVCAR-4 ovarian
[6] = test system: SK-OV-3 ovarian
[7] = test system: IGROV1 ovarian
[8] = test system: OVCAR-3 ovarian
[9] = test system: HS 578T breast
[10] = test system: NCI/ADR-RES ovarian
[11] = test system: T-47D breast
[12] = test system: BT-549 breast
[13] = test system: MDA-MB-435 melanoma
[14] = test system: SW-620 colon
[15] = test system: MCF7 breast
[16] = test system: HCT-116 colon
[17] = test system: HCC-2998 colon
[18] = test system: KM12 colon
[19] = test system: MDA-MB-468 breast

Row | SMILES | growth [1] | growth [2] | growth [3] | growth [4] | growth [5] | growth [6] | growth [7] | growth [8] | growth [9] | growth [10] | growth [11] | growth [12] | growth [13] | growth [14] | growth [15] | growth [16] | growth [17] | growth [18] | growth [19]
1 | NS(=O)(=O)c1ccc(Nc2nc(N/N=C/c3cc(Br)c(O)c(Br)c3)nc(Nc3ccccc3)n2)cc1 | -12.1% (active) | 79.4% | 57.7% | 106% | 71.2% | 99.7% | 59.5% | 20.2% | -8.25% (active) | 98% | 25.5% | -14.3% (active) | 56.5% | 41.2% | 37.7% | 28.9% | 5.2% (active) | 61.7% | -57.4% (active)
2 | CC(=O)Nc1ccc(S(=O)(=O)Nc2ccc(-c3ccc4c(c3)NC(=O)/C4=C\c3ccc[nH]3)cc2)cc1 | 34.7% | 78.3% | 98% | 79.5% | 67.8% | 104% | 81.2% | 141% | 98.6% | 107% | 20.7% | 42.6% | 99.7% | 114% | 14.4% | 87.1% | 96.9% | 51.6% | -7.1% (active)
3 | COc1cc(-c2ccc3ncnc(N4CCc5ccc(Cl)cc54)c3c2)cnc1Cl | 12.3% | -4.08% (active) | 37.1% | 34.7% | 33.3% | 17.4% | -44.4% (active) | 29.2% | 23.5% | 26.6% | 8.82% (active) | 5.89% (active) | 32.8% | 17.4% | 3.58% (active) | 8.7% (active) | 28% | 33.2% | -16.8% (active)
4 | O=C(CSc1nc2sc3c(c2c(=O)n1-c1ccc(Cl)cc1)CCCC3)N/N=C/C=C/c1ccccc1 | -23.2% (active) | -0.68% (active) | -51.3% (active) | -38.9% (active) | -31% (active) | -11.2% (active) | -5.52% (active) | 78.3% | -16.9% (active) | -10.7% (active) | -24.5% (active) | -73.7% (active) | -50.1% (active) | -55.5% (active) | 12.6% | -13.5% (active) | 6.29% (active) | 39.9% | -81.6% (active)
5 | Cc1cccc(-c2ccccc2Oc2ccc3nnc(Cl)n3n2)c1 | 86.9% | 107% | 104% | 104% | 104% | 124% | 103% | 112% | 102% | 102% | 111% | 99.8% | 105% | 101% | 95% | 104% | 105% | 106% | 98.3%
6 | S=C(Nc1ccc(OCc2nc3ccc(Cl)cc3[nH]2)cc1)NC1CCCCC1 | -27.3% (active) | -13.1% (active) | -10% (active) | -12.8% (active) | 10.6% | 29.2% | 7.22% (active) | -3.28% (active) | 14.8% | -14.8% (active) | 17.3% | 13.5% | -10.4% (active) | -7.01% (active) | 0.799% (active) | -31.6% (active) | -69.5% (active) | -12.5% (active) | -30.8% (active)
7 | Cc1ccc2c(c1)nc(-c1ccccc1)n2CC(=O)N=Nc1c(O)[nH]c2ccc(Cl)cc12 | -20.7% (active) | -17% (active) | -66.9% (active) | -52.5% (active) | -71.3% (active) | -72.6% (active) | -86% (active) | -70.3% (active) | -32.9% (active) | -73% (active) | -79.4% (active) | -72% (active) | -14.2% (active) | 0.844% (active) | -64% (active) | -82.5% (active) | -71.3% (active) | -56.2% (active) | -70.2% (active)
8 | Cc1ccc(C(=O)Nc2cc(-n3cnc(F)c3)cc(C(F)(F)F)c2)cc1C#Cc1cnc2cccnn12 | 18.6% | 33.1% | 66.8% | 68.3% | 77.4% | 114% | 71.5% | 119% | 35.8% | 57.2% | 76.1% | 60.1% | 46.4% | 45.1% | 38.8% | 19% | 70.6% | 39.1% | 81.7%
9 | O=C(Nc1ccc(Cl)c(C(F)(F)F)c1)N1CCN(c2cc(-c3cn(-c4ccccc4)nc3-c3cccc(O)c3)ccn2)CC1 | 10.8% | -13.7% (active) | 8.11% (active) | -35.1% (active) | 13.5% | 24.3% | 10.8% | 13.5% | 7.22% (active) | -23.9% (active) | -1.78% (active) | -39.4% (active) | -65.4% (active) | 16.6% | -22.2% (active) | 4.83% (active) | 6.31% (active) | -8.11% (active) | -34.8% (active)
10 | CCCN(CCC)S(=O)(=O)c1ccc(C(=O)O)cc1.CCCN(CCC)S(=O)(=O)c1ccc(C(=O)O)cc1.[Cl][Pt+2][Cl].[NH2-].[NH2-] | 3.39% (active) | 12.3% | 39.7% | 24.5% | 35.4% | 18.8% | 7.54% (active) | 0.454% (active) | 80.8% | 101% | 26.3% | -78.8% (active) | -54.6% (active) | 20.6% | 8.34% (active) | 2.04% (active) | -27.6% (active) | 17.8% | -54.3% (active)
11 | Nc1cc2ccccc2c(=O)n1NC(=O)c1ccccc1 | 84.3% | 94.2% | 104% | 107% | 98.6% | 93.5% | 90.2% | 70.6% | 91.4% | 102% | 77.7% | 120% | 99.8% | 94.8% | 53.8% | 96.5% | 120% | 97.7% | -35.4% (active)
12 | O=C(c1ccc(Cl)cc1)C1[C@H](c2ccccc2Cl)[C@@H](c2ccccc2)NC12C(=O)Nc1ccc(Cl)cc12 (some centres undefined) | -52.8% (active) | 2.23% (active) | -76.4% (active) | -53.8% (active) | -14.4% (active) | 1.4% (active) | -42.5% (active) | -28.9% (active) | -40.4% (active) | -82.7% (active) | -71.1% (active) | -87.2% (active) | -87.5% (active) | -61.5% (active) | -37.7% (active) | -89.3% (active) | -85.6% (active) | -48% (active) | -52.5% (active)
13 | O=C(CSc1nnc(-c2ccc(-c3nc4ccc(Cl)cc4[nH]3)cc2)o1)Nc1ccc(Br)cc1 | 17.1% | 8.9% (active) | -31.8% (active) | 47.5% | 16% | 73% | 53.4% | 9.66% (active) | -0.329% (active) | 15% | 41.4% | -1.46% (active) | 28.6% | 17.9% | 20.4% | 8.26% (active) | 76.9% | 18.9% | 50.8%
14 | Cc1nn(-c2ccccc2)c2nc(C)n(CC(=O)N/N=C/c3cccc([N+](=O)[O-])c3)c(=O)c12 | 85.8% | 85.3% | 98.5% | 109% | 91.2% | 92.8% | 91.8% | 106% | 92.7% | 97% | 77.6% | 82.8% | 101% | 101% | 85.5% | 87.6% | 116% | 101% | 93.3%
15 | CCOc1ccccc1NC(=O)N/C(N)=N/c1nc2ccccc2s1 | 5.36% (active) | 0.173% (active) | -15.2% (active) | 16.9% | 33.9% | 9.18% (active) | 22.7% | -10.7% (active) | 60.8% | -14.1% (active) | 41.5% | 23.1% | -21.6% (active) | 25.5% | 11% | -5.6% (active) | 13.1% | -0.458% (active) | -11.4% (active)
16 | COc1cc(CNC(=O)C[C@H](C)CCC=C(C)C)ccc1OCc1cn(-c2ccc(Cl)cc2Cl)nn1 | 79.8% | 90.7% | 29.3% | 91.7% | 49.7% | 26.1% | 72.3% | 101% | 48.4% | 32.9% | 60.2% | 83.7% | 98.2% | 89.3% | 67.5% | 53.1% | 92.5% | 93.1% | 50.4%
